Screens from PubChem BioAssay.
Tau fluor counter – counter-screen for tau fibril formation inhibitors | tau K18 P301L Alexa594 fluorescence, heparin fibrillization | Potency, µM (top dose mostly 57.7 µM), without a hit: at the highest dose activity change, negative = decrease | 280,000 compounds, 0.93% hits; further: potency means the concentration at half of the fitted maximal effect; nearly all actives have a fitted effect of over 55% in size
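Human tau K18 P301L (15 uM unlabeled, 0.24 uM Alexa 594-labeled) in 100 mM sodium acetate pH 7 with 20 uM heparin, 6 hr at 37 C. ThT 30 uM added, 1 hr ambient; Alexa 594 FP and total fluorescence read at 555/632 nm.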
G9a block – G9a (human) methyltransferase inhibition | Q96KQ7 | G9a H3K9 monomethylation, AlphaScreen, 2 h | Potency, µM (doses to about 102 µM), for inactives: top-dose activity, negative = inhibition, hits mostly inhibitors | 350,000 compounds, 8.8% hits | AID 504332; further: potency means the concentration at half of the fitted maximal effect; nearly all actives have a fitted effect of over 75% in size
Target sequence (Q96KQ7 913-1193 limits assumed): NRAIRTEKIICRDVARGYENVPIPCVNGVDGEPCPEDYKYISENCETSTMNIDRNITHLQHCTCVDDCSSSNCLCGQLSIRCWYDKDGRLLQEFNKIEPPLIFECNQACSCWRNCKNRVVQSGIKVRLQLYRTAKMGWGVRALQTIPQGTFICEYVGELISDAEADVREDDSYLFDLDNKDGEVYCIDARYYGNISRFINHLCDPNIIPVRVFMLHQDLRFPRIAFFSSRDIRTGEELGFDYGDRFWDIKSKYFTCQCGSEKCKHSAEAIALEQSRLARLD
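Methyltransferase reactions run at room temperature for 2 h (20 nM enzyme, 500 nM biotin-H3K9 peptide, 20 uM SAM) after a 15 min compound preincubation; product detected by AlphaScreen beads and anti-H3K9me1 antibody.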
Tau ThT inhib – blocks human tau fibril formation measured by thioflavin T; Potency, µM (highest dose often 57.4 µM), without a hit: at the highest dose activity, negative = inhibition, most hits filed as inhibitors; recombinant tau K18 P301L, heparin-induced fibrillization, ThT fluorescence; P10636; 270,000 compounds, 2.1% hits; AID 1460; further: potency means the concentration at half of the fitted maximal effect; nearly all actives have a fitted effect of over 55% in size
Target sequence (P10636 561-689 P618L limits assumed): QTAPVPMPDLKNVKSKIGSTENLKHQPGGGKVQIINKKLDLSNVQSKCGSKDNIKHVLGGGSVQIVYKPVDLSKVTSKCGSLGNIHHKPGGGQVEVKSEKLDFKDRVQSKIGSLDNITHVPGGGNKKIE
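Fibril formation assay: tau K18 P301L at 15 uM with trace Alexa 594 label, heparin inducer 20 uM, pH 7 sodium acetate buffer, 37 C for 6 hr; endpoint ThT signal.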
FBPA coupling cs – inhibits coupling enzyme system, counter-screen for aldolase hits. coupling enzyme system counterscreen, AmpLite Red fluorescence. activity change, negative = inhibition, % at 58.2 µM, hits read low. 290,000 compounds, 0.67% hits. AID 2472; in the data active means activity change below about -30%
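Final compound at 57.5 uM, incubated 10 min at RT with coupling enzyme reagent (glyceraldehyde-3-phosphate), then 20 min with substrate and AmpLite Red detection. Fluorescence read at 525/598 nm; tests interference with the coupling assay, not aldolase inhibition.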
Tau fibril FP – blocks human tau fibril formation measured by polarization. P10636. K18 P301L tau heparin fibrillization, Alexa594 FP, 6 h. Potency, µM (highest dose often 57.7 µM), inactives show top-dose activity, negative = inhibition, most hits filed as inhibitors. 280,000 compounds, 0.39% hits. AID 1468; further: potency means the concentration at half of the fitted maximal effect; nearly all actives have a fitted effect of over 55% in size
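Steps: dispense K18 P301L tau (15 uM plus 0.24 uM Alexa 594 tracer, final) in pH 7 sodium acetate; add compound; add heparin (20 uM final); incubate 6 hr, 37 C; add ThT (30 uM final); after 1 hr ambient, read FP.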
Sfp PPTase inh – blocks B. subtilis Sfp PPTase activity; Biochemical Sfp PPTase activity, qHTS; Potency, µM, for inactives: largest response in the series, negative = inhibition, most hits filed as inhibitors; 310,000 compounds, 3.5% hits;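 further: the enzyme is Sfp with the accession as filed and its product quenches rhodamine fluorescence; potency means the concentration at half of the fitted maximal effect; 0% = enzyme reaction without inhibitor and -100% = no enzyme wells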
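Buffer: 50 mM Hepes-Na pH 7.6, 10 mM MgCl2, 0.01% Nonidet P-40, 0.01% BSA. Enzyme 15 nM, pre-exposed to compound 15 min; substrates then added and fluorescence change tracked over 30 min.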
* = called active by the depositor; u = inconclusive; x = no result shown; [ ] = dose if it differs, or a comment. Most compounds without a hit are left out; they make up all but 11% or so of the library. Unless noted, the call rests on the fitted dose curve; in most records, active means well fitted curve in the direction sought with a large enough effect; inconclusive means small, poorly fitted or top-dose-only effect, or another doubt; inactive means no such curve, though single readings can be large; an effect the other way counts as inactive or inconclusive. Unless noted, on the % scale 0 is the no-effect control and ±100 the full control effect.

SMILES	Tau fluor counter	G9a block	Tau ThT inhib	FBPA coupling cs	Tau fibril FP	Sfp PPTase inh
COc1ccc(NC(=O)Cn2c(=O)oc3cc(S(=O)(=O)N4CCCCC4C)ccc32)cc1 (centres undefined)	-13%	6%[59 µM]	5%	x	-4%	x
S=c1[nH]nc(C2CCCCC2)n1/N=C/c1ccccn1	18%	u	15%	-22	5%	u
CCn1cc(C(=O)Nc2ncccc2O)c(=O)c2cc(F)c(N3CCN(C(=O)c4ccco4)CC3)cc21	x	-6%	x	x	x	20%
CCCn1c2ccccc2c2cnn(CC(=O)NCCc3ccc(C)cc3)c(=O)c21	1%	12%[59 µM]	8%	x	1%	x
CC(=O)OC1=C(C#N)Cn2ccc3cccc1c32	2%	11µM*	-6%	-41*	2%	-2%
O=C(NNc1ccccc1[N+](=O)[O-])Nc1ccc(Cl)c(Cl)c1	16µM*[quencher]	7.1µM*	16µM*	1	u	-20%
Cc1nc2ccc(NC(=O)N3CCCCC3)cc2nc1C	-5%	17%[59 µM]	-16%	-3	-4%	-8%
Cc1[nH][nH]c(=O)c1C(c1c(C)[nH][nH]c1=O)c1cn(C)c2ccccc12	9%	x	6%	-65*	4%	45µM*
COc1ccc(NC(=O)C2=CC(c3ccc(OC)cc3)=NS(=O)(=O)N2C)cc1	x	x	x	10	x	13%
CCCN1C(=O)/C(=C/c2ccc(C)o2)SC1=Nc1ccc(OC)cc1	-11%	u	u	-4	-2%	35µM*
CCOC(=O)C1(CCc2ccccc2)CCN(C(=O)[C@@H]2C[C@@H](C)NC(=S)N2)CC1	2%	45µM*	-5%	2	-2%	-27%
CC1CC2=C(NC(=S)NC2c2ccc(F)cc2)/C(=C/c2ccc(F)cc2)C1 (centres undefined)	-12%	25µM*	-13%	2	-4%	-25%
CC1(C(=O)OCC(=O)Nc2ccc3ccccc3c2)CC1(Cl)Cl (centres undefined)	u	26%	-13%	-5	u	21%
COCCn1nnnc1CN1CCC(O)(c2cccc(C(F)(F)F)c2)CC1	-6%	79µM*	-3%	3	-2%	12%
COc1ccc2c(c1)c1c(c(=O)n(-c3ccc(F)c(Cl)c3)c(=O)n1CC(N)=O)n2C	0%	0%[59 µM]	-2%	x	-7%	x
O=C(CSc1nc2c([nH]c3ccccc32)c(=O)n1-c1cccc(C(F)(F)F)c1)N1CCc2ccccc21	-9%	7%[59 µM]	-3%	x	0%	x
CSc1nsc(/C=C/Nc2ccc(F)cc2F)c1C#N	u	32µM*	14µM*	-14	-11%	-1%
BrC(=C\c1ccccc1)/C=N/N1CCN(c2ccccn2)CC1	-12%	28µM*	u	-3	-12%	-24%
CCOc1cc(S(=O)(=O)NCCc2c(C)[nH]c3ccc(C)cc23)ccc1Br	3.5µM*[quencher]	u	u	x	15%	x
COc1cccc(/C=N/Nc2snc(SC)c2C#N)c1	u	u	u	-2	5%	56µM*
Cc1oc2c(c1C(=O)NCc1cccnc1)C(=O)c1ccccc1C2=O	-19%	x	-17%	-26	0%	0%
COc1cc(/C=C2\SC(=S)N(C(C(=O)O)c3ccccc3)C2=O)cc(OC)c1OC (centres undefined)	-9%	u	u	12	-7%	50µM*
CCN1CCN(CCC(=O)Nc2ccccc2OC)CC1	-6%	12%[59 µM]	-4%	2	0%	23%
COc1ccc(C(=O)N/N=C/c2ccc(OC)c(COc3ccc(F)cc3)c2)cc1	x	x	x	8	x	18%
Nc1ccc(-n2cnc3cc([N+](=O)[O-])ccc32)cc1	-9%	5%[12.7 µM]	u	-6	0%	15%
SMILES	Tau fluor counter	G9a block	Tau ThT inhib	FBPA coupling cs	Tau fibril FP	Sfp PPTase inh
COC(=O)c1cc(=O)nc2sc(-c3cccs3)nn12	-1%	2%[12.7 µM]	-4%	1	2%	15%
CCOc1ccccc1-n1nnnc1SCC(=O)OC	-2%	6%	-4%	0	-3%	19%
COC(=O)C(=CC(=CN(C)C)C=C(C(=O)OC)C(=O)OC)C(=O)OC	-4%	u	-10%	0	-11%	-14%
CCc1ccc(C2CC(=O)N(c3cccc(F)c3)C3=C2C(=O)OC3)cc1 (centres undefined)	-3%	13%	-1%	-1	2%	15%
COc1cc(/C=C2\SC(=O)N(c3ccccc3Cl)C2=O)cc([N+](=O)[O-])c1O	16µM*[quencher]	11µM*	4µM*	-2	-11%	-22%
CCc1nc(Nc2ccccc2OC)c2oc3ccccc3c2n1	x	50µM*	x	1	x	-21%
COC(=O)c1ccccc1NC1=C/C(=N\S(=O)(=O)c2ccc(C(=O)O)cc2)c2ccccc2C1=O	x	8.9µM*	x	-48*	x	56µM*
Cc1cc(C)cc(NC(=O)CCCN2C(=O)COc3ccc(C)cc32)c1	-24%	2%[59 µM]	-14%	x	-1%	x
Cc1nc2sc3c(c2c(=O)o1)CC(C)(C)OC3	-2%	3%[12.7 µM]	-6%	1	-7%	-7%
COC(=O)c1ccc(CNC(=O)C2CCC(=O)N(CCN3CCOCC3)C2)cc1 (centres undefined)	x	8%	x	x	x	14%
Cc1cccc2sc(NC(=O)Cn3cccc3)nc12	3%	45µM*	2%	0	-1%	-8%
Cc1ccc(NC(=O)CCN2CCN(CCO)CC2)cc1C	1%	-4%[59 µM]	1%	x	4%	x
COc1ccccc1NC(=S)c1ccccc1	-4%	7.9µM*	-17%	1	-3%	32µM*
Clc1ccc(C2=CC(c3ccco3)n3ncnc3N2)cc1 (centres undefined)	-12%	8.9µM*	-7%	0	-9%	u
Cc1ccc(-c2nnn(CC(=O)N(c3ccccc3)C(C(=O)NCC3CCCO3)c3cccs3)n2)o1 (centres undefined)	-2%	-28%	1%	-1	8%	11%
CCn1c(O)c(N=NC(=O)CNC(=O)/C=C/c2ccco2)c2ccccc21	-7%	56µM*	u	6	-4%	u
COc1ccc(Cl)cc1NC(=O)c1sc(-n2nc(C)c(Cc3ccccc3)c2C)nc1C	-3%	5%[59 µM]	7%	x	4%	x
[O-]/C(=C(\C(=S)Nc1cccc2ccccc12)[n+]1ccccc1)c1ccc(OC(F)F)cc1	-27%	45µM*	u	-41*	-9%	45µM*
O=C(C#Cc1ccccc1)c1ccc([N+](=O)[O-])cc1	u	10µM*	u	0	u	-5%
O=c1[nH]c2sc3c(c2c(=O)n1Cc1ccccc1)CCC3	-22%	-1%	-14%	2	1%	6%
